# Test results taken from article PMC12670160, “A drug-repurposing screen of FDA- and EMA-approved drugs identifies two NF-κB inhibitors active against eumycetoma” (Journal of Antimicrobial Chemotherapy, 2025).
# Counter-ions that a name gives are not always drawn. Like-named read-outs stand apart in the source and are kept apart here. Screen size: about 5,300 compounds; about 130 (2.5%) showed an effect of 50% or more. This is one part of a sample in which strong results are shown more often than they occur. Peptide text beside a SMILES is read from it.
# Test system: M. mycetomatis strain mm55
# Conditions: primary screen, metabolic activity vs growth control, 96 h, 2 µM, inhibitor
Compound,% viability,% viability (Madurella mycetomatis metabolic activity at 2µM (%))
"C/C(=N\NC(=N)N)c1cc(NC(=O)CCCCCCCCC(=O)Nc2cc(/C(C)=N/NC(=N)N)cc(/C(C)=N/NC(=N)N)c2)cc(/C(C)=N/NC(=N)N)c1 [ONC0003851, semapimod]",78.92%,–
Cc1ccc(S(=O)(=O)/C=C/C#N)cc1 [bay117082],112.1%,–
"Cc1ccc(-c2ccc(C)cn2)nc1 [ONC0002143, abametapir]",65.91%,–
"CC(O)c1cc(C(=O)N[C@@H](C)Cn2ccc(-c3ccc(C#N)c(Cl)c3)n2)[nH]n1 (stereo partly shown) [ONC0005059, odm201]",86.36%,–
CC(=O)Nc1ccc(C(=O)NC(C)(C)C)cc1 [ONC0002880],98.46%,–
"CC12CCC(C(Br)C1=O)C2(C)C (stereo not drawn) [ONC0003727, 3bromocamphor]",127.8%,–
CC/C=C\C/C=C\C/C=C/C/C=C\C/C=C\C/C=C\CCC(=O)OCC [ONC0002811],151.6%,–
"Oc1ccc(-c2nc(-c3ccncc3)c(-c3ccc(F)cc3)[nH]2)cc1 [ONC0000026, sb202190]",54.44%,–
"CC/C(=C(\c1ccc(O)cc1)c1ccc(OCCNC)cc1)c1ccccc1 [ONC0004522, endoxifen hcl]",48.7%,–
"NC(C(=O)O)c1ccc(C(=O)O)c(O)c1 (stereo not shown) [ONC0002596, 4carboxy3hydroxyphenylglyciners]",58.45%,–
"OC(Cn1cncn1)(Cn1cncn1)c1ccc(F)cc1F [ONC0005572, fluconazole]",73.77%,–
"C=CC1=C(C)c2cc3[nH]c(cc4nc(cc5[nH]c(cc1n2)c(C)c5CCC(=O)O)C(CCC(=O)O)=C4C)c(C)c3C=C [ONC0000685, protoporphyrin ix]",98.29%,–
"CN1CCCC1c1cccnc1 (stereo not drawn) [ONC0005499, nicotine bitartrate]",91%,–
"CC(C)[C@@H]1CC[C@@H](C)C[C@@H]1P(=O)(c1ccccc1)c1ccccc1 [ONC0003951, dpo1]",47.19%,–
"O=C(O)CC(O)(CC(=O)O)C(=O)O.[Li].[Li].[Li] [ONC0004255, lithium citrate hydrate]",60.67%,–
"Cc1ccc(OC[C@@H](O)[C@H](C)NC(C)C)c2c1CCC2 [ONC0001929, ici118551]",52.35%,–
"CN1CCC2=C(C1)C(c1ccccc1)c1ccccc12 (stereo not drawn) [ONC0001922, phenindamine]",47.96%,–
"Clc1ccc(C(Cn2ccnc2)OCc2csc3c(Cl)cccc23)c(Cl)c1 (stereo not shown) [ONC0005215, sertaconazole nitrate]",82%,–
"CC(C)CC1NC(=O)C(C(C)C)NC(=O)C2CCCN2C(=O)C(CC(=O)O)NC(=O)C(Cc2c[nH]c3ccccc23)NC1=O (stereo not shown) [ONC0004583, bq123] (cyclo(DPVLW); configuration not given here)",106.9%,–
"CC1(C)[C@@H]2C[C@@H](O)[C@@](C)(O)[C@H]1C2 [ONC0002949, 266trimethylbicyclo311heptane23diol]",64.26%,–
"CC/C(=C(\c1ccccc1)c1ccc(OCCN(C)C)cc1)c1ccccc1 [ONC0000595, tamoxifen citrate]",106.5%,–

Compound,% viability,% viability (Madurella mycetomatis metabolic activity at 2µM (%))
"CC(C)(C)c1cc(/C=C(\C#N)C(N)=S)cc(C(C)(C)C)c1O [ONC0005258, tyrphostin ag 879 ag 879]",127.6%,–
"Clc1ccc(COC(Cn2ccnc2)c2ccc(Cl)cc2Cl)cc1 (stereo not shown) [ONC0000666, econazole nitrate]",102.4%,–
"C[C@]12C=CC(=O)C=C1CCC1C2[C@@H](O)C[C@@]2(C)C1CC[C@]2(O)C(=O)CO (stereo partly drawn) [ONC0005351, prednisolone]",112.6%,–
"Cc1cccn2c(=O)c(/C=C(\C#N)c3nc4ccccc4s3)c(Oc3ccc(F)cc3)nc12 [ONC0003502, ccg63808]",42.44%,–
"CC(C)(C)c1cc(C=C(C#N)C#N)cc(C(C)(C)C)c1O [ONC0004560, tyrphostin 9 sf 6847]",1.693%,–
CCNCC(O)c1cccc(O)c1 (stereo not shown) [ONC0003685],42.26%,–
"CC(=O)[C@@]12OC(C)(c3ccccc3)O[C@@H]1C[C@H]1[C@@H]3CCC4=CC(=O)CC[C@]4(C)[C@H]3CC[C@@]12C (stereo partly drawn) [ONC0002369, algestoneacetophenide]",99.76%,–
"CC(=O)Nc1ccccc1 [ONC0000688, acetanilide]",114.7%,–
C/C(=N\NC(=S)N1CCC1)c1ccccn1 [nsc319726],6.057%,–
"N#Cc1cn([C@@H]2O[C@H](CO)[C@@H](O)[C@H]2O)c2ncnc(N)c12 [ONC0003230, toyocamycin]",99.22%,–
"Cl.O=C(c1ccc(-c2ccc(Cl)cc2)o1)N(Cc1ccccn1)c1ccc(N2CCNCC2)cc1 [ONC0002178, mk2in1 hydrochloride]",65.24%,–
"CC(C)[C@@H]1CC[C@@H](C)C[C@H]1O [ONC0003141, levomenthol]",69.71%,–
"Cc1ccc(Cl)c(OCC(O)CNC(C)C)c1 (stereo not drawn) [ONC0003711, 12chloro5methylphenoxy3isopropylamino2propanol]",103%,–
"[H]/N=C(/N)N/C(=N/[H])NCCc1ccccc1 [ONC0000619, phenformin hydrochloride]",104.4%,–
"CC[C@]1(O)C[C@H]2CN(CCc3c([nH]c4ccccc34)[C@@](C(=O)OC)(c3cc4c(cc3OC)N(C)[C@H]3[C@@](O)(C(N)=O)[C@H](O)[C@]5(CC)C=CCN6CC[C@]43[C@@H]65)C2)C1 [ONC0000288, vindesine sulfate]",94.86%,–
"O=C(NCc1cccc(O)c1)Nc1nc(-c2ccncc2)cs1 [ONC0005121, rki1447]",–,69.4%
"CNC(=O)c1ccc2c(c1)S(=O)(=O)c1ccccc1C2=O [ONC0002375, bw616u]",76.21%,–
"COC(=O)Nc1nc2ccc([S+]([O-])c3ccccc3)cc2[nH]1 (stereo not shown) [ONC0004180, oxfendazole]",72.44%,–
"Cc1nnc(C(C)C)n1[C@@H]1C[C@H]2CC[C@@H](C1)N2CC[C@H](NC(=O)C1CCC(F)(F)CC1)c1ccccc1 [ONC0004641, maraviroc]",78.39%,–
"FC(F)(F)c1ccccc1-n1ccnc1 [ONC0000025, trim]",101%,–
"CS(=O)(=O)c1ccc(-c2cn3ccccc3n2)cc1 [ONC0002352, zolimidine]",42.05%,–

Compound,% viability,% viability (Madurella mycetomatis metabolic activity at 2µM (%))
"CCCN1CCO[C@@H]2c3cc(O)ccc3OC[C@H]21 [ONC0000309, pd128907]",42.57%,–
"C[C@H](O[C@H]1OCCN(Cc2n[nH]c(=O)[nH]2)[C@H]1c1ccc(F)cc1)c1cc(C(F)(F)F)cc(C(F)(F)F)c1 [ONC0004612, aprepitant mk0869]",34.22%,–
"Oc1cccc(Nc2ccc(Nc3cccc(O)c3)nn2)c1 [ONC0002962, 363hydroxyphenylaminopyridazin3ylaminophenol]",67.52%,–
"C[C@@H]1NC(C)(C)CO[C@@]1(O)c1cccc(Cl)c1 [ONC0001157, radafaxine hydrochloride]",85.48%,–
"O=C(O)/C(Cc1ccccc1[N+](=O)[O-])=N/Nc1nc(-c2ccc(Cl)c(Cl)c2)cs1 [ONC0005147, 4egi1]",73.1%,–
"CCCCCCCNS(=O)(=O)c1cccc2c(Cl)cccc12 [ONC0003431, sc10]",68.77%,–
"CC(C)(C)c1ccc(-c2nc3c(N4CCN(Cc5ccc6nccnc6c5)CC4)cccc3[nH]2)cc1 [ONC0001828, way207024]",97.56%,–
"N#Cc1ccc(Cn2cncc2CN2CCN(c3cccc(Cl)c3)C(=O)C2)cc1 [ONC0000972, l778123 hydrochloride]",78.78%,–
"CS(=O)(=O)c1ccc(C2=C(c3ccccc3)C(=O)OC2)cc1 [ONC0001095, rofecoxib]",82.56%,–
"CCOC(=O)c1c2c3c(cccc3[nH]c1=O)C(=O)c1ccccc1-2 [ONC0001061, nqdi1]",43.7%,–
"N=C(N)NCCC[C@@H](N)C(=O)O [ONC0004802, larginine hcl]",91.52%,–
"CC[C@@]1(O)C(=O)OCc2c1cc1n(c2=O)Cc2cc3c(N)cccc3nc2-1 [ONC0005467, 9aminocamptothecin]",102.4%,–
"O=C(CNC(=O)c1cccc(C(F)(F)F)c1)N[C@@H]1CCN(Cc2ccc(Cl)cc2)C1 [ONC0002608, teijincompound1]",76.98%,–
"CC[C@H](C)[C@H](NC(=O)[C@H](Cc1ccc(O)cc1)NC(=O)[C@@H](NC(=O)[C@H](CCCNC(=N)N)NC(=O)[C@@H](N)CC(=O)O)C(C)C)C(=O)N[C@@H](Cc1cnc[nH]1)C(=O)N1CCC[C@H]1C(=O)N[C@@H](Cc1ccccc1)C(=O)O [ONC0002134, angiotensin ii human]",79.83%,–
"CCCCCCCCCCCCCCCC(=O)OC[C@H](O)[C@H]1OC(=O)C(=O)C1O (stereo partly drawn) [ONC0004072, ascorbyl palmitate]",135.5%,–
"C/C=C(\C)C(=O)O[C@H]1[C@H](OC(C)=O)[C@@]2(CO)C(CC1(C)C)C1=CCC3[C@@]4(C)CCC(O[C@@H]5O[C@H](C(=O)O)[C@@H](O[C@@H]6O[C@H](CO)[C@@H](O)[C@H](O)[C@H]6O)[C@H](O)[C@H]5O[C@@H]5O[C@H](CO)[C@@H](O)[C@H](O)[C@H]5O)[C@](C)(CO)C4CC[C@@]3(C)[C@]1(C)C[C@H]2O (stereo partly drawn) [ONC0002310, escin]",67.54%,–
"Cc1csc2c(N[C@@H](C)CN3CCN(S(=O)(=O)c4ccc(Cl)c(Cl)c4)CC3)ncnc12 [ONC0001129, lpa2 antagonist 1]",45.06%,–
"c1cc(OCCN2CCCCC2)cc(-c2n[nH]c3ccc(-c4nc[nH]n4)cc23)c1 [ONC0000900, cc401 hydrochloride]",73.26%,–
"CC(C)n1c(/C=C/[C@@H](O)C[C@@H](O)CC(=O)O)c(-c2ccc(F)cc2)c2ccccc21 (racemic) [ONC0004817, fluvastatin sodium lescol]",110.8%,–
